Sampled rows, rich in hits. Any-hit rate of the full collection: about 10%.
JMJD2A Tudor: JMJD2A Tudor domain (human) inhibition; AlphaScreen JMJD2A-Tudor / H3K4me3 peptide binding; Potency, µM (doses to about 114 µM), without a hit: at the top dose activity change, negative = inhibition, actives largely listed as inhibitors; actives 4.4% (n = 390,000); also: potency is read from the fitted curve at half-maximal effect; % is scaled to controls: 0 for no effect and ±100 for the full control effect; nearly all actives have a fitted effect of over 50% in size
CtBP-E1A inh: blocks the CtBP interaction with E1A; activity change, % (test concentration not listed); actives 0.49% (n = 340,000); AlphaScreen GST-E1A/His-CtBP binding, 1536-well; stronger effect = lower value; AID 651724; in the data active = activity change below about -65%; inconclusive = mostly about -30% to -63%; also: % is scaled to controls: 0 for no effect and ±100 for the full control effect
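GST-E1A and His-tagged CtBP (125 nM each as 5X stock) were preincubated with pin-transferred compound for 2 h at 37 °C in the dark, then glutathione donor and nickel acceptor beads were added for 1 h before AlphaScreen reading.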
HP1b chromo inh: HP1-beta chromodomain-methylated histone interaction inhibition. P83916. AlphaScreen HP1-beta / biotin-H3K9me3 peptide binding. Potency, µM (highest dose often 114 µM), for inactives: top-dose activity change, negative = inhibition, most hits filed as inhibitors. actives 0.56% (n = 390,000); also: potency is read from the fitted curve at half-maximal effect; nearly all actives have a fitted effect of over 70% in size
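AlphaScreen: HP1-beta (50 nM) preformed 30 min with biotin-H3(1-18)K9me3 peptide (50 nM) in PBS pH 7.4, 0.01% Tween-20. Compound added for 30 min at RT, then streptavidin donor/nickel chelate acceptor beads (10 ug/mL) for 30 min.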
Six1-Eya2 blk: inhibitors of human Six1/Eya2 interaction; actives 0.56% (n = 360,000); Q15475+O00167; activity change, % (concentration not given with the values); AlphaScreen GST-Six1/His-Eya2 binding, biochemical; stronger effect = lower value; in the data active = activity change below about -65%; inconclusive = mostly about -30% to -63%; also: % is scaled to controls: 0 for no effect and ±100 for the full control effect
Target sequence (O00167 whole entry, looked up): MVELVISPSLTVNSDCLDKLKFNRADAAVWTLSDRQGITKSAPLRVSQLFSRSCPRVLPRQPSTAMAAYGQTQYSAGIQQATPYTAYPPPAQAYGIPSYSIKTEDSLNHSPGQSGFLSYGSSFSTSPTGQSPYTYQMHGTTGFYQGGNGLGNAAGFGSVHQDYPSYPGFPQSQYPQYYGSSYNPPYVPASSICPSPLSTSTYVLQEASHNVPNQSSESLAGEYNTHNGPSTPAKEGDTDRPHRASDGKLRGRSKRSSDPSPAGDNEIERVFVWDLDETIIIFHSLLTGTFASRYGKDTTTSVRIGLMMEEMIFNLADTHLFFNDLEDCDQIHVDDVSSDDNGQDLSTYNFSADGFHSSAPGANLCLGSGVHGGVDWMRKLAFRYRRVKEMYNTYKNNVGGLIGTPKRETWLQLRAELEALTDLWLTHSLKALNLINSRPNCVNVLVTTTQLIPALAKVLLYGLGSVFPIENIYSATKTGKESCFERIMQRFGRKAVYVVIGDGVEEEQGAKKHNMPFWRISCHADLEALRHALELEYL
Target sequence (Q15475 whole entry, looked up): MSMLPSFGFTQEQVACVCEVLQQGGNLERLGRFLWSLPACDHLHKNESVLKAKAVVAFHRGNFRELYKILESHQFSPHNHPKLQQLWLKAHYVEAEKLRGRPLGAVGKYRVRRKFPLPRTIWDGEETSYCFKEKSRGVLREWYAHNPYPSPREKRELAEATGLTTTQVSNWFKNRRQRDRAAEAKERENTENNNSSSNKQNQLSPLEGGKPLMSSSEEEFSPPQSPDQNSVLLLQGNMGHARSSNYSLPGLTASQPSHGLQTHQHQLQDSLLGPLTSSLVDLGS
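Homogeneous AlphaScreen proximity assay pairing GST-Six1 with His-tagged Eya2 (added as 5X mix: 250 nM and 500 nM) in 50 mM Tris pH 8.0, 300 mM NaCl, 1 mM TCEP. Glutathione donor and nickel acceptor beads; 1 h, 37 °C, dark.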
BAZ2B block: BAZ2B (human) inhibition. Q9UIF8. AlphaScreen BAZ2B-H3K14Ac peptide displacement. Potency, µM (titrated, usually from 114 µM), for inactives: at the top dose activity change, negative = inhibition, actives largely listed as inhibitors. actives 4.4% (n = 360,000); also: potency is read from the fitted curve at half-maximal effect; % is scaled to controls: 0 for no effect and ±100 for the full control effect; nearly all actives have a fitted effect of over 60% in size
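AlphaScreen displacement: compounds (up to 110uM) incubated 30 min at room temperature with a preformed 50 nM BAZ2B/50 nM biotinylated H3K14Ac peptide complex in PBS pH 7.4 with Tween-20. Donor and acceptor beads at 10 ug/mL final added, 20 min light-protected before reading.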
G9a inh: blocks human histone lysine methyltransferase G9a | Q96KQ7 | G9a H3K9 monomethylation, AlphaScreen, 2 h | Potency, µM (highest dose often 102 µM), inactives show at the top dose activity, negative = inhibition, usual class: inhibitors | actives 8.8% (n = 350,000) | AID 504332; also: potency is read from the fitted curve at half-maximal effect; % is scaled to controls: 0 for no effect and ±100 for the full control effect; nearly all actives have a fitted effect of over 75% in size
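AlphaScreen read-out: biotin-H3K9 peptide (500 nM) methylation by 20 nM enzyme with 20 uM SAM, 2 h at room temperature after 15 min compound preincubation; anti-monomethyl H3K9 antibody plus donor/acceptor beads, 10 min dark.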
* = called active by the depositor; ? = inconclusive; nt = no result given; ! = a repeat was not active; [ ] = dose if it differs, or a comment. Unless noted, calls follow the shape of the dose curve; as a rule, active = well fitted inhibition curve with a large enough effect; inconclusive = small, poorly fitted or top-dose-only effect; inactive = no such curve, though single readings can be large or run the other way.

SMILES | JMJD2A Tudor | CtBP-E1A inh | HP1b chromo inh | Six1-Eya2 blk | BAZ2B block | G9a inh
COc1cccc(CNS(=O)(=O)c2cc(-c3cc(C)no3)ccc2C(C)C)c1 | 1% | 0 | 37% | 5 | -12% | 71µM*
COCCn1c(Cc2ccccc2)nnc1SCC(=O)Nc1oc(C)c2c(C)n[nH]c(=O)c12 | -13% | 5 | 53% | 7 | -15% | 14µM*
CCCCn1c(CCC)nc([N+](=O)[O-])c1Sc1ccc(Cl)cn1 | -22% | -2 | 4% | -1 | -20% | 14µM*
Fc1ccc(NCc2cccnc2)cc1F | 79µM* | -15 | 27% | -1 | ? | ?
Cc1ccc(-c2cc(-c3n[nH]c(=S)o3)c3ccccc3n2)cc1 | ? | -1 | 30% | -3 | ? | ?
O=C(/C=C/c1ccco1)c1cccc([N+](=O)[O-])c1 | 35µM* | 0 | ? | ? | nt | nt
COC(=O)c1ccc(COc2ccc(/C=N/Nc3nc(C)cc(=O)[nH]3)cc2)cc1 | -23% | nt | 70% | 13 | -7% | -1%[59 µM]
Clc1cc(Br)ccc1OCCN1CCOCC1 | 0.79µM* | -1 | ? | 5 | ? | 10µM*
Cc1ccc2nc(NC(=O)c3ccco3)sc2c1 | 2% | 24 | 22% | 0 | 10% | -17%
COc1ccc(OC)c(CCNC(=O)Cn2nc(C)c3c(C)n(-c4ccc(C)cc4)nc3c2=O)c1 | -26% | -11 | 27% | -9 | 50µM* | nt
CCN(CC)S(=O)(=O)c1ccc(N2CCOCC2)c(NC(=O)c2nn(C(C)C)c(=O)c3ccccc23)c1 | nt | -16 | nt | -3 | nt | nt
CSc1cccc(NC(=S)N(CCCN2CCCC2)Cc2cccn2Cc2ccc(Cl)cc2)c1 | 20µM* | -12 | -14% | ? | 25µM* | 35µM*
CCOC(=O)c1cc(S(=O)(=O)NCc2ccc(C)cc2)[nH]n1 | -15% | nt | 22%[57 µM] | nt | 50µM* | 5.6µM*
COC(=O)/C=C1\SC(=NC(=O)c2ccc(C)cc2)NC1=O | -19% | 0 | 17% | -10 | ? | 28µM*
CCOC(=O)C1CCCN(C(=O)Cn2cnc3c2c(=O)n(C)c(=O)n3C)C1 (stereo not given) | 1% | 0 | 36% | 1 | 3% | -33%
COc1ccc(O)c(/C=c2/sc3nc4cc(C)c(C)cc4n3c2=O)c1 | ? | 5 | ? | 0 | -8% | 2.5µM*
O=C(NCc1ccncc1)C(=O)C1C(=O)Nc2ccccc21 (stereo not given) | ? | -7 | -4% | 5 | ? | -48%
O=C1c2ccncc2C(=O)N1CNc1ccc(Cl)cc1 | -1% | 1 | 19% | 2 | nt | ?
Oc1c(Cl)cc(Cl)cc1/C=N/c1nccs1 | -18% | -24 | 16% | -24 | -2% | 8.9µM*
O=C(C[n+]1ccccc1)N/N=C/c1ccc(Br)cc1 | -12% | -26 | 28% | -3 | -27% | 5%[2.33 µM]
Cc1n[nH]c(=O)c2c(NC(=O)CSc3nnnn3-c3ccc(O)cc3)oc(C)c12 | -12% | -4 | 10% | -5 | -2% | 5%[0.501 µM]
Cc1ccc(Cn2c(=S)[nH]c3ccc(N4CCOCC4)cc3c2=O)o1 | 22µM* | 2 | ? | -20 | ? | ?
C/C(N)=C(/C#N)C(=O)CSc1nc2cc(Cl)ccc2s1 | -19% | -3 | 10% | -14 | -10% | 14µM*
CC(C)[C@H](O)CC[C@@H](C)C1CC[C@H]2C3CC=C4C[C@@H](O)CC[C@]4(C)C3CC[C@]12C (stereo not given in full) | nt | nt | nt | nt | nt | 30%[59 µM]
COc1ccc(CCNC(=O)CC2Nc3ccccc3NC2=O)cc1OC (stereo not given) | -31% | -3 | 41% | -9 | -35% | -8%[2.33 µM]
SMILES | JMJD2A Tudor | CtBP-E1A inh | HP1b chromo inh | Six1-Eya2 blk | BAZ2B block | G9a inh
N#Cc1ccc(N2CCN(S(=O)(=O)c3ccc4c(c3)CC(=O)N4)CC2)cc1 | -21% | nt | nt | nt | nt | nt
CCc1ccc(C(c2ccccc2)c2c[nH]c3ccc(C)cc23)s1 (stereo not given) | 56µM* | nt | ? | nt | ? | ?
Cc1ccc(C2CC(C(F)(F)F)n3ncc(C(=O)NCc4ccco4)c3N2)cc1 (stereo not given) | ? | -7 | -15% | -11 | ? | 45µM*
COc1cc(CNc2ccccc2SC)cc(OC)c1OC | ? | -24 | 13% | -8 | -33% | 11µM*
COc1cc(-c2ccno2)ccc1S(=O)(=O)N1CCN(c2ccccc2F)CC1 | -6% | nt | 17% | nt | -6% | 12%[59 µM]
COc1ccc(-c2csc(NC(=O)c3ccco3)n2)cc1 | -21% | 6 | 23% | -5 | ? | 14µM*
O=C(NCCc1ccccc1)C(=O)NCC1OCCN1S(=O)(=O)c1ccc([N+](=O)[O-])cc1 (stereo not given) | -12% | -13 | 20% | 2 | -15% | 22%
CCCCCCNc1c([N+](=O)[O-])cc(C)cc1[N+](=O)[O-] | 13µM* | ? | 8.9µM* | ? | nt | nt
CC(=O)Nc1sc(NC(=O)c2ccc(Cl)cc2)nc1-c1cccs1 | -5% | -1 | 6% | 2 | -3% | nt
CCc1ccc2oc(-c3ccc(C)c(NC(=O)c4cc([N+](=O)[O-])ccc4N4CCOCC4)c3)nc2c1 | -18% | nt | 17% | nt | -28% | ?
O=C(CCN1CCN(c2ccccc2)CC1)N/N=C/c1ccc(O)c(O)c1O | 40µM* | ? | 28µM* | ? | 8.9µM* | 8.9µM*
O=C(CSc1nc(-c2ccc(F)cc2)nc2c1Cc1ccccc1O2)Nc1ccc(C(=O)O)cc1 | 10µM* | -12 | ? | -24 | 7.9µM* | ?
CC(=O)NC(c1ccc(F)c(F)c1)c1nc(-c2ccccc2)cs1 (stereo not given) | nt | 2 | nt | 1 | nt | nt
O=C1c2ccccc2C(=O)N1c1cc(=O)c2ccccc2[nH]1 | -26% | nt | nt | nt | nt | nt
O=C(c1cc2ccccc2o1)N1CCN(S(=O)(=O)c2ccccc2)CC1 | -16% | 0 | 31% | 0 | -7% | ?
Cc1ccc(/C=C2\CCCC3=C2NC(=S)NC3c2ccc(C)cc2)cc1 (stereo not given) | ? | -11 | -15% | -3 | ? | 8.9µM*
CCOc1ccc2nc(NC(=O)CN3CCOCC3)sc2c1 | -13% | 0 | 12% | -5 | -12% | 5%
COC(=O)/C(=N/Nc1ccccc1C)N1CCCc2ccccc21 | -16% | -12 | 12% | -1 | -12% | 35µM*
CCC(Sc1nc2ncnc(N)c2[nH]1)C(=O)O (stereo not given) | -6% | 7 | 35% | 4 | -23% | 40µM*
O=C1c2ccccc2C(=O)C12OC2c1ccc(Cl)cc1 (stereo not given) | nt | nt | nt | nt | -25% | ?
